Molecules are shown by their SMILES. Several values for one entry are separate records, joined by “and”; a condition that tells them apart may be missing. Equal entries are not always repeated. Among all 320,000 compounds or so, about 1,900 (0.59%) were called active. For the sample, actives were picked, then their nearest neighbours and some compounds at random. Values without a mark were called inactive. No stated cut-off is given here; in the data, active means inhibition mostly above about 10% (no sharp cut-off); inactive means mostly below about 6.7%.

The target of this test is Protein LANA1 (Human herpesvirus 8 type P (isolate GK18)) (UniProt Q9QR71). The experiment in a line: blockers of LANA interaction with H2A/H2B – biochemical, FP readout, HTS, primary screen (AID 2629). Particulars: cell-free LANA-H2A/H2B peptide, fluorescence polarization, stronger effect = higher value, concentration not given here. On the technique in general: In fluorescence polarisation assays a small probe gives low polarisation when free and higher when bound to something large.
Protein LANA1 (Human herpesvirus 8 type P (isolate GK18)), sequence (Q9QR71 whole entry, looked up): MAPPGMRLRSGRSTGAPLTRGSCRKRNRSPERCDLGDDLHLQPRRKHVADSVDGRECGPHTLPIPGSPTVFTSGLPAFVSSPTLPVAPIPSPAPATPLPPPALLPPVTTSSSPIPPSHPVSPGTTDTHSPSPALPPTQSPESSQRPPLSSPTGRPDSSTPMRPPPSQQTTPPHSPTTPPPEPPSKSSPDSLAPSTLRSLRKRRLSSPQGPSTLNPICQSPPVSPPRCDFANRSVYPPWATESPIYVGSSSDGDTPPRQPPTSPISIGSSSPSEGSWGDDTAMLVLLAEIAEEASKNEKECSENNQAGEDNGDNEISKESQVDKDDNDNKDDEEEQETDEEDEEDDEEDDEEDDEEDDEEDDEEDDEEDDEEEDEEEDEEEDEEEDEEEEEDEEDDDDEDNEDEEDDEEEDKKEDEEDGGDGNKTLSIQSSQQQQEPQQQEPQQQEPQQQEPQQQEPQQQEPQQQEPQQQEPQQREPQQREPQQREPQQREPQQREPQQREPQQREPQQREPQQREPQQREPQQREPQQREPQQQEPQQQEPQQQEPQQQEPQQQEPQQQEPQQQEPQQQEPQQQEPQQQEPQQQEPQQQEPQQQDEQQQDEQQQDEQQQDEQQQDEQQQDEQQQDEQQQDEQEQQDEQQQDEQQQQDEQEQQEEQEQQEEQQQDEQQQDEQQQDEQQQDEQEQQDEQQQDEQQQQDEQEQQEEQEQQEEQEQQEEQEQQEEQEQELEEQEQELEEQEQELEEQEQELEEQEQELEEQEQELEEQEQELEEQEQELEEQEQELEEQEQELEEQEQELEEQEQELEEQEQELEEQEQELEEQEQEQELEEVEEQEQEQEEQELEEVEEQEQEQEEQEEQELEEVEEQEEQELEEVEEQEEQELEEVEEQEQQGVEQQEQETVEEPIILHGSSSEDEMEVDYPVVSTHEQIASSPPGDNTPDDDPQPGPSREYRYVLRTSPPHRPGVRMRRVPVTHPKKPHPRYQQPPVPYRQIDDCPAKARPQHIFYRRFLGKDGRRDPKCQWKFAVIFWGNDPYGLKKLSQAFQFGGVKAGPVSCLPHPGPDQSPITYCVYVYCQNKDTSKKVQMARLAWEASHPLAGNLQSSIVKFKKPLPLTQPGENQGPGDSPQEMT
As a reminder, the inhibition is the change of the read-out against control, counted positive when it falls. On to `CSCC[C@H](NC(=O)N1CCn2c1nc1ccccc12)C(=O)NC1CCCCC1`, for which the inhibition is -4.45%.

Take `CCOc1ccc(NC(=O)CN(C)C(=O)c2c(C)noc2C)cc1OCC`: the inhibition was -1.42%. With `c1ccc2cc(CCCc3cc4ccccc4cn3)ncc2c1`, the inhibition is 2.17%. For the compound `C/C(CC(=O)Nc1cccc(F)c1)=N\NC(=O)C(=O)NC1CCCCC1`, the inhibition is 15.3% (active). In the case of `Brc1ccc(-c2n(-c3ccccn3)c3ccccc3[n+]2-c2ccccn2)cc1`, the inhibition is 5.04%.

`O=C(O)c1ccc2c3c(cccc13)C(=O)N(OS(=O)(=O)c1ccccc1)C2=O`: the inhibition was 1.71%. Consider `CC(C(=O)N1CCc2ccccc21)N(C)CC(=O)Nc1ccc(F)cc1` (stereo unspecified), for which the inhibition is 4.45%. Regarding `Brc1ccc(C2=CC(c3ccco3)n3ncnc3N2)cc1` (stereo unspecified), the inhibition was 35% (active). In the case of `COc1ccc(N2CCN(Cc3ccc(Br)s3)CC2)cc1`, the inhibition was 0.937%.

Regarding `O=C1C=C(c2ccnc3cc(Cl)ccc23)C[C@@H](c2ccc3c(c2)OCO3)C1`, the inhibition was 0.0706%.

For `CC[N+](C)(CC)CCC[n+]1c(-c2ccccc2)c2cc(N)ccc2c2ccc(N)cc21`, the inhibition is 37% (active). With `CC1CCN(CCCn2c(SCC(=O)NC3CCCC3)nc3ccccc3c2=O)CC1`, the inhibition was 2.87%. With `CCN1C(=O)[C@H]2[C@@H](c3ccc(C)cc3)N3C(=O)N(c4cccc(Br)c4)C(=O)[C@@]3(CC)[C@H]2C1=O`, the inhibition was -2.34%.

On to `CCOc1ccc(CC(=O)NCCS(=O)(=O)N2CCN(c3ccccc3)CC2)cc1`, for which the inhibition was 7.98%. Consider `CSCCC(NC(=O)c1ccccc1)C(=O)N1CCCCCCC1` (stereo unspecified), for which the inhibition is 3.36%. On to `Cc1cc(C)c(C)c(S(=O)(=O)Nc2cccnc2)c1C`, for which the inhibition is -0.825%. Consider `CCOCCCn1c(SCC(=O)Nc2cc(OC)ccc2OC)nc2ccccc2c1=O`, for which the inhibition was 3.49%. `COc1ccc(C)cc1NC(=O)CSc1ccc(Cl)cc1`: the inhibition was -4.45%.

As to `CC(=O)Nc1cccc(-c2nc3ccccc3s2)c1C`, the inhibition is 55.2% (active). As to `CCOC(=O)c1cc2cc3ccccc3cc2oc1=O`, the inhibition is 16.8% (active). In the case of `CCc1ccc(-c2nc(SCC(=O)NC3CCCC3)n[nH]2)cc1`, the inhibition was 1.39%.

With `Cc1cc(C=O)c(C)n1-c1ccc(NC2CCCCC2)c([N+](=O)[O-])c1`, the inhibition was 5.17%.

In the case of `COc1ccc(Cl)cc1N(CC(=O)N/N=C/c1ccc(OCC(N)=O)cc1)S(C)(=O)=O`, the inhibition is 0.205%. In the case of `COc1cccc(NC(=O)C/C(C)=N/NC(=O)C2CCCCC2)c1`, the inhibition is 3.19%. For the compound `COc1ccc([N+](=O)[O-])cc1N(CC(O)CN(CC(C)C)CC(C)C)S(=O)(=O)c1ccc(C)cc1` (stereo unspecified), the inhibition was 1.46%. In the case of `Nc1c(-c2ccccc2)nnn1Cc1ccccc1`, the inhibition was -2.36%. With `CCc1nn(CCCN2CCN(c3cccc(Cl)c3)CC2)c(=O)n1CCOc1ccccc1`, the inhibition is -0.456% and 3%. For `C=CC[C@@H](CC(=O)N[C@H](CO)Cc1ccccc1)C(=O)N[C@@H](COC(=O)[C@@H](CC=C)Cc1ccc(F)cc1)Cc1c[nH]c2ccccc12`, the inhibition was -2.42%.

Consider `CSc1nnc(-c2ccc(C(F)(F)F)cn2)o1`, for which the inhibition is 12.3% (active). Regarding `COc1ccc(C2C(C(C)=O)=C(O)C(=O)N2Cc2cccnc2)cc1` (stereo unspecified), the inhibition was 0.519%.

Regarding `O=C1COc2ccc(C(=O)COC(=O)C3CC(O)CN3S(=O)(=O)c3ccc(Cl)cc3)cc2N1` (stereo unspecified), the inhibition was -4.73%. The value for `CCCCCCCCCCOC(=O)Cn1c(COc2ccc(C)cc2)[n+](C)c2ccccc21` was 15.8% (active); that for `CN(CC(=O)NCCc1ccc(S(N)(=O)=O)cc1)CC(=O)Nc1ccc(Cl)cc1` was -9.65%. Take `Cc1nn(-c2cc(Cl)ccc2N)c(=O)c2ccccc12`: the inhibition is 0.97%. Consider `CC(=O)c1cc(C#N)c(SCC(=O)C(C)(C)C)nc1C`, for which the inhibition is -1.09%. The value for `CC(C)(C)OC(=O)C[C@H]1C/C=C\C[C@@H](CC(=O)N[C@H](CO)Cc2ccccc2)C(=O)NC[C@@H](c2ccccc2)OC1=O` was -0.906%; that for `CC1(C(=O)O)CCC(C(=O)Nc2ccc(Cl)c(Cl)c2)C1(C)C` (stereo unspecified) was -7.06%; that for `O=C(Cn1nnc2ccccc2c1=O)Nc1cc(C(F)(F)F)ccc1N1CCOCC1` was 15.8% (active). In the case of `O=C(NCCc1ccc(C(F)(F)F)cc1)c1ccc2c(c1)OCO2`, the inhibition was 16.2% (active).

As to `Cc1noc(C)c1COc1ccc(C(=O)NCCOc2ccccc2)cc1`, the inhibition is 2.1%.

On to `O=c1cc(-c2ccccc2)[nH]c2cc(F)ccc12`, for which the inhibition was -0.193%. Take `O=C(C1=C(O)C(=O)N(Cc2ccccc2)C1c1cccnc1)c1ccco1` (stereo unspecified): the inhibition was 10.9% (active). Consider `O=C(NC1CCCCC1)C1CC(=O)N(CCc2ccccc2)C1` (stereo unspecified), for which the inhibition was -0.144%.

Regarding `O=C(/C=C/c1ccc(F)cc1)NC(=S)NNC(=O)c1cccnc1`, the inhibition was 1%.

As for `COc1ccc(NC(=O)NNC(=O)COc2cc(C)c(Cl)c(C)c2)c(OC)c1`, the inhibition is -5.21%.

Take `O=C(NCc1ccco1)/C(=C\c1cccc([N+](=O)[O-])c1)NC(=O)c1ccco1`: the inhibition is -1.25%. With `Cc1ccc(N/C(N)=N/c2nc(C(F)(F)F)cc(C(F)(F)F)n2)cc1`, the inhibition is 1.07%. Consider `Cc1ccc2cccc(OCCCOc3ccccc3CO)c2n1`, for which the inhibition was -1.05%.

Take `O=C(CN1CCN(c2ncccn2)CC1)Nc1ccccc1C(F)(F)F`: the inhibition is 0.982%. On to `CCCCSCCCNC(=O)C1CCC(CNS(=O)(=O)c2ccc(NC(C)=O)cc2)CC1` (stereo unspecified), for which the inhibition was -3.44%.

Take `COc1cccc(CN2CCN(Cc3ccc4cccc(F)c4n3)CC2CCO)c1` (stereo unspecified): the inhibition is -3.14%. Turning to `O=C(Nc1ccccn1)C1CCN(S(=O)(=O)c2ccc3c(c2)OCCO3)CC1`, the inhibition is 35.5% (active). The value for `Cc1ccc(CN(C(=O)c2sc3ccccc3c2Cl)C2CCS(=O)(=O)C2)cc1` (stereo unspecified) was 2.69%; that for `CN(CC(=O)Nc1cccc(F)c1)C(=O)C1CC(=O)N(CCc2ccccc2)C1` (stereo unspecified) was -5.92%; that for `COc1ccc(Cc2cc(-c3ccc(F)cc3)n[nH]c2=O)cc1` was -1.23%. Turning to `COC(=O)c1ccccc1OCC(=O)N1CCN(c2ccc(Cl)cc2)CC1`, the inhibition was 3.13%. For `C[C@@H](C(=O)Nc1ccc2ccccc2c1)[C@@H]1C[C@@]1(C)[C@@H](NC(=O)c1cccnc1)c1ccccc1`, the inhibition is 1.66%.

Take `Cc1cccc(NS(=O)(=O)c2ccc(C)c(C(N)=O)c2)c1`: the inhibition is 2.17%. Turning to `CCS(=O)(=O)n1nc(-c2ccccc2)nc1SCc1ccccc1`, the inhibition is 0.944%.

Consider `CCC(C)[C@H](NC(=O)N1c2ccccc2NC(=O)[C@@H]1C(C)C)C(=O)N[C@@H](Cc1ccccc1)C(=O)O` (stereo partly specified), for which the inhibition is 0.386%.

With `CCOc1ccc2nc(N(CCN(C)C)C(=O)c3ccc4ccccc4c3)sc2c1`, the inhibition was -2.61%.
